Measurements reported in PubChem BioAssay.
Activity calls are given as the source filed them.

What was measured:
[1] = test system: Plasmodium falciparum Sir2 (PF13_0152, Sir2A); assay: Plasmodium falciparum Sir2A binding compounds – biochemical, small-molecule microarray, 635 nm fluorescence, primary screen (AID 1098); conditions: fluorescence 635 nm, higher = more signal;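 note: score merges spot fluorescence intensity with its signal-to-noise ratio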
[2] = probe aDKK1 binding to arrayed compounds – biochemical, biotinylated probe, 635/667 nm fluorescence, primary screen (AID 1099); conditions: small-molecule microarray, higher = more signal;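 note: score merges 667nm spot fluorescence with signal to noise across triplicate slides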
[3] = probe aCHRDL2 binding to arrayed compounds – biochemical, biotinylated probe, 635/667 nm fluorescence, primary screen (AID 1100); conditions: small-molecule microarray, higher = more signal
[4] = change in splice reporter luminescence, either direction, cell-based, HEK293, spliceosome inhibition project, primary screen (AID 1101); conditions: HEK293 splicing luciferase reporter, 24 h, higher = more signal, called active from +8 up or from −8 down;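 note: HEK293 cells carrying a splicing-competent luciferase reporter gene; test concentration not given here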
[5] = target: Fibroblast growth factor 10 (Homo sapiens) (UniProt O15520); assay: compounds binding fibroblast growth factor 10 – biochemical, small-molecule microarray, 635 nm fluorescence, primary screen (AID 1102); conditions: FGF10 binding, fluorescence 635 nm, higher = more signal
Chain of Fibroblast growth factor 10 (Homo sapiens) (O15520 whole entry, looked up): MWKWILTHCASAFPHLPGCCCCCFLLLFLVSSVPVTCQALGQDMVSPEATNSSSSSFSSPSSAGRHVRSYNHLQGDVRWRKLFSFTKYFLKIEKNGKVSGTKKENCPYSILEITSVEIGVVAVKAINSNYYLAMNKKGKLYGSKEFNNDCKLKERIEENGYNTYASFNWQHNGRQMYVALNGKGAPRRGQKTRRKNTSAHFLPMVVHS

[6] = test system: glycogen synthase kinase-3 (GSK3A per assay name; protocol says GSK3B); assay: compounds binding glycogen synthase kinase-3 – biochemical, small-molecule microarray, 635 nm fluorescence, GSK3A, primary screen (AID 1103); conditions: fluorescence 635 nm, higher = more signal; note: the record names both GSK3A and GSK3B
[7] = target: Epidermal growth factor receptor (Homo sapiens) (UniProt P00533); assay: compounds binding epidermal growth factor receptor – biochemical, small-molecule microarray, 635 nm fluorescence, primary screen (AID 1104); conditions: EGFR binding, higher = more signal;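 note: score merges 667 nm emission intensity with spot signal to noise over triplicate slides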
Chain of Epidermal growth factor receptor (Homo sapiens) (P00533 whole entry, looked up): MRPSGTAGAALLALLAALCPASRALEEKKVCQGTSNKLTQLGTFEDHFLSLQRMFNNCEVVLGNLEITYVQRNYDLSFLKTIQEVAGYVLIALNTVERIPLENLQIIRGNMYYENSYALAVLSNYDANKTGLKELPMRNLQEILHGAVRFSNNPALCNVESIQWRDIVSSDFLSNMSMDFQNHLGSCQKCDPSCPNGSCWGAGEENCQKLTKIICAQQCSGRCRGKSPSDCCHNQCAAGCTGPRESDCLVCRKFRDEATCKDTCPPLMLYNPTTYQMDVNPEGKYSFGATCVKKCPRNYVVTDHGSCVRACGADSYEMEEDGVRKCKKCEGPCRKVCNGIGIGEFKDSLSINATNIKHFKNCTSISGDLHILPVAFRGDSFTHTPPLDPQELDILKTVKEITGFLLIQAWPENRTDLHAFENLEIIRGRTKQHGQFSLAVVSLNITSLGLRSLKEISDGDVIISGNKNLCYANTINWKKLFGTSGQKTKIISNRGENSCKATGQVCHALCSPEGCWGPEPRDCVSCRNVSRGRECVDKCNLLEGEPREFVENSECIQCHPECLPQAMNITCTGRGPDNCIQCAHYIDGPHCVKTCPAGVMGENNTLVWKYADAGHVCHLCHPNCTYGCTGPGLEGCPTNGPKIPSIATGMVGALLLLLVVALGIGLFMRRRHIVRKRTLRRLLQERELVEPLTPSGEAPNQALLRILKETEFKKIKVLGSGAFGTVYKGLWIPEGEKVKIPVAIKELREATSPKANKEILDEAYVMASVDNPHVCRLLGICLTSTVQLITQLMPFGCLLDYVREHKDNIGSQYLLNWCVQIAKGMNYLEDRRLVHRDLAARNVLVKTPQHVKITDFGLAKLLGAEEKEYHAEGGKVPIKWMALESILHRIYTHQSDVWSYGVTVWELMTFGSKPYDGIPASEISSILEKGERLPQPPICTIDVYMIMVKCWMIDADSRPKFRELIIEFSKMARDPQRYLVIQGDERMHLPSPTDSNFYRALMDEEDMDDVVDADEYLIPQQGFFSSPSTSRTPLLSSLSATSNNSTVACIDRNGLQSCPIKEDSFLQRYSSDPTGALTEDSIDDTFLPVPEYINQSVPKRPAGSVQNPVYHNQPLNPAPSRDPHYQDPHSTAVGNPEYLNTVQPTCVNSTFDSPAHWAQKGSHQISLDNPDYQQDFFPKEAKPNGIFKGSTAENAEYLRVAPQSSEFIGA

[8] = target: Follistatin-related protein 3 (Homo sapiens) (UniProt O95633); assay: compounds binding follistatin-related protein 3 – biochemical, small-molecule microarray, 635 nm fluorescence, primary screen (AID 1105); conditions: FSTL3 binding, higher = more signal;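 note: score merges emission near 667 nm and signal to noise per printed spot across three slides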
Chain of Follistatin-related protein 3 (Homo sapiens) (O95633 whole entry, looked up): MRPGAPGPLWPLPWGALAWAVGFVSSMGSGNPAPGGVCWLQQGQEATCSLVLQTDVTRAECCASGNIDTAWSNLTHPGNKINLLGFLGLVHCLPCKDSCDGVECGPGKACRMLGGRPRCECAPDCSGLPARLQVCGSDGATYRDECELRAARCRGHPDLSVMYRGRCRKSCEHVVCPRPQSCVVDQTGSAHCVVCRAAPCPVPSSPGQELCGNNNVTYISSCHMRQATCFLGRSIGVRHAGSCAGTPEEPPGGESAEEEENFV

[9] = target: Dickkopf-related protein 1 (Homo sapiens) (UniProt O94907); assay: small molecules binding DKK1 protein – biochemical, small-molecule microarray, 635 nm fluorescence scan, primary screen (AID 1106); conditions: higher = more signal;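 note: score merges emission near 667 nm with signal to noise over three replicate slides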
Chain of Dickkopf-related protein 1 (Homo sapiens) (O94907 whole entry, looked up): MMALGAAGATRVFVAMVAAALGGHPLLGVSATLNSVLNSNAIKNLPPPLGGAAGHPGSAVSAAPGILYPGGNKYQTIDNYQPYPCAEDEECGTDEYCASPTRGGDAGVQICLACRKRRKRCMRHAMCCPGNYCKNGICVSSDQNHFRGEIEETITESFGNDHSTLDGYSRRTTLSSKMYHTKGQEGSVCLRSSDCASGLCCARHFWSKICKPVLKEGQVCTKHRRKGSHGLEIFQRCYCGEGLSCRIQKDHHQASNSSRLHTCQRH

[10] = test system: Inhibin beta A chain (activin A); assay: small molecules binding activin A – biochemical, small-molecule microarray, 635 nm fluorescence scan, primary screen (AID 1107); conditions: INHBA, higher = more signal;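 note: mouse activin A protein probed at 4.33 µg/mL on printed slides; score merges bound-protein fluorescence near 667 nm with spot signal-to-noise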
[11] = test system: Human papillomavirus type 1a protein E7 (residues 44-93); assay: small molecules binding HPV E7 44-93 – biochemical, small-molecule microarray, residues 44-93, 635 nm fluorescence, primary screen (AID 1108); conditions: fluorescence 635 nm, higher = more signal;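 note: E7 fragment applied at 1 µg/mL in TBST for 1 h at 4 C; score combines spot fluorescence with its signal to noise ratio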
[12] = hepatitis C replication reporter changes, two-sided – Huh7 cells, luciferase reporter, HCV replication inhibitor project, primary screen (AID 1109); conditions: Huh7 HCV replicon luciferase reporter, 48 h; higher = more signal;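 note: huh7 hepatoma cells harbouring a luciferase neomycin HCV replicon reporter; luciferase luminescence as measure of HCV replicon replication; test concentration not given here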
[13] = target: Left-right determination factor 2 (Homo sapiens) (UniProt O00292); assay: small molecules binding LEFTY2 protein – biochemical, small-molecule microarray, 635 nm fluorescence scan, primary screen (AID 1110); conditions: higher = more signal
Chain of Left-right determination factor 2 (Homo sapiens) (O00292 whole entry, looked up): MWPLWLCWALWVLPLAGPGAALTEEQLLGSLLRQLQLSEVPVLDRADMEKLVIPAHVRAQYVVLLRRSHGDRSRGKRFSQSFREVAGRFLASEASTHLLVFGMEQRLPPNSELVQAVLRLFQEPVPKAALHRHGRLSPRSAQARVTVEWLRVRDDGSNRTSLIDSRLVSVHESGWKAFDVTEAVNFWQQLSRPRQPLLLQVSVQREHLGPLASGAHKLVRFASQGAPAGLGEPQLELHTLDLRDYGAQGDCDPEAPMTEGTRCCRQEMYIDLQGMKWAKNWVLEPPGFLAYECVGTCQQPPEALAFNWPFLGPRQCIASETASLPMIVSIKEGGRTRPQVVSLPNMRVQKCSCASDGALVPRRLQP

[14] = target: Calmodulin-1 (Homo sapiens) (UniProt P0DP23); assay: small molecules binding calmodulin-1 with EGTA – biochemical, small-molecule microarray, Cy5-labelled CALM1, profiling panel (AID 1111); conditions: Cy5-CALM1 binding fluorescence, higher = more signal;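 note: labelled calmodulin applied in Tris saline Tween buffer holding calcium plus EGTA and DTT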
[15] = target: Calmodulin-1 (Homo sapiens) (UniProt P0DP23); assay: small molecules binding Ca-loaded calmodulin-1 – biochemical, small-molecule microarray, Cy5-labelled CALM1, plus calcium, artefact control for SMM control-protein annotation, profiling panel (AID 1112); conditions: Cy5-CALM1 binding fluorescence, higher = more signal;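 note: score merges spot fluorescence with signal to noise from triplicate slides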
[16] = probe aWnt5a binding to arrayed compounds – biochemical, biotinylated probe, 635/667 nm fluorescence, primary screen (AID 1113); conditions: small-molecule microarray, higher = more signal;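 note: score merges 667 nm fluorescence intensity with signal-to-noise per printed feature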
[17] = probe aShh binding to arrayed compounds – biochemical, biotinylated probe, 635/667 nm fluorescence, primary screen (AID 1114); conditions: small-molecule microarray, higher = more signal;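 note: probe is biotin-labelled aShh protein from a stem cell growth factor screen; measures binding of labelled protein to compounds printed on the slide; score merges feature fluorescence at 667 nm with signal-to-noise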
[18] = probe aNog binding to arrayed compounds – biochemical, biotinylated probe, 635/667 nm fluorescence, primary screen (AID 1115); conditions: small-molecule microarray, higher = more signal;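 note: probe is biotinylated aNog protein used at 0.15 µg/mL for 1 h at 4 C; z-score combines 667 nm fluorescence of each spot with its signal to noise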
[19] = target: Torsin-1A-interacting protein 1 (Homo sapiens) (UniProt Q5JTV8); assay: compound microarray binding of lysate hLAP1 – cell lysate, small-molecule microarray, COS7 lysate, 635/667 nm fluorescence, primary screen (AID 1116); conditions: 635 nm fluorescence, higher = more signal
Chain of Torsin-1A-interacting protein 1 (Homo sapiens) (Q5JTV8 whole entry, looked up): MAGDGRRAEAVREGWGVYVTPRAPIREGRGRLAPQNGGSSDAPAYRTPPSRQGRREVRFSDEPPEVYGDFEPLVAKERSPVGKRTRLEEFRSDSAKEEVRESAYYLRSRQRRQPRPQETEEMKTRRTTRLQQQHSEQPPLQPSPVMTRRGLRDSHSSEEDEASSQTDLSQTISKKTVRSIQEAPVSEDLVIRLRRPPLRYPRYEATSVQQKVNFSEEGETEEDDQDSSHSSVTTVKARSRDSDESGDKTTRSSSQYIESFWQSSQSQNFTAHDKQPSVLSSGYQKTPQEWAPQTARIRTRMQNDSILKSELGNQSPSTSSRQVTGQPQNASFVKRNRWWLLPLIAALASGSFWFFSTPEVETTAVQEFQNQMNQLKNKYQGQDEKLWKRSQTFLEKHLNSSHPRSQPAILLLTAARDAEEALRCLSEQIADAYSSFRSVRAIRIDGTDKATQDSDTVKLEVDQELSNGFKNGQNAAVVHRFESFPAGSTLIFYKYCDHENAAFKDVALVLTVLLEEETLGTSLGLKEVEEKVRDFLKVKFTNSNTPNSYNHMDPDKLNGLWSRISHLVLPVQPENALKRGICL

[20] = target: Alpha-bungarotoxin (Bungarus multicinctus) (UniProt P60615); assay: compounds binding labelled alpha-BTX control protein – biochemical, small-molecule microarray, Alexa647 label, 635/667 nm fluorescence, artefact control for SMM control protein annotation, profiling panel (AID 1117); conditions: alpha-BTX-A647 binding fluorescence, higher = more signal
Chain of Alpha-bungarotoxin (Bungarus multicinctus) (P60615 whole entry, looked up): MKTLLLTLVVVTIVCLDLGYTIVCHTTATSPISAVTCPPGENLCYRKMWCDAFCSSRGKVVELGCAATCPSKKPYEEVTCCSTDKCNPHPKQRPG

C=C(C)[C@@H]1CC=C(C(O)C2C=CC3C(=O)N(c4ccccc4)C(=O)C3N2Nc2ccccc2F)CC1 (stereo not given in full)
composite z-score [1]: 1.15
composite z-score [2]: 0.671
composite z-score [3]: 0.972
z-score [4]: 0.869 (inactive)
composite z-score [5]: 1.08
composite z-score [6]: 1.3
composite z-score [7]: 0.662
composite z-score [8]: 1.42
composite z-score [9]: -0.112
composite z-score [10]: 0.725
composite z-score [11]: 1.46
z-score [12]: -0.0769
composite z-score [13]: 0.341
composite z-score [14]: 1.41
composite z-score [15]: 0.797
composite z-score [16]: 0.0003
composite z-score [17]: -0.0858
composite z-score [18]: 1.4
composite z-score [19]: 1.04
composite z-score [20]: 1.19

COCCCNC(=O)[C@@]1(Sc2ccc(C)cc2)CC(=O)N(C2CCCCC2)[C@@H]1c1ccc(CO)cc1
composite z-score [1]: 0.0677
composite z-score [2]: 0.196
composite z-score [3]: 0.899
z-score [4]: -0.397 (inactive)
composite z-score [5]: 0.229
composite z-score [6]: -0.823
composite z-score [7]: -0.687
composite z-score [8]: -1.1
composite z-score [9]: -1.65
composite z-score [10]: 0.446
composite z-score [11]: 0.104
z-score [12]: -1.19
composite z-score [13]: -0.942
composite z-score [14]: -0.206
composite z-score [15]: 0.0573
composite z-score [16]: -0.0799
composite z-score [17]: -0.0643
composite z-score [18]: 0.684
composite z-score [19]: 0.447
composite z-score [20]: -0.255

O=C1NC(=O)C2C1C=CC(C(O)CCc1ccccc1)N2Nc1ccc(Cl)cc1Cl (stereo not given)
composite z-score [1]: 0.187
composite z-score [2]: 1.39
composite z-score [3]: 1.29
z-score [4]: 1.5 (inactive)
composite z-score [5]: 0.265
composite z-score [6]: 0.107
composite z-score [7]: -0.973
composite z-score [8]: 0.195
composite z-score [9]: -0.743
composite z-score [10]: 1.28
composite z-score [11]: -0.72
z-score [12]: -0.271
composite z-score [13]: -0.448
composite z-score [14]: 1.54
composite z-score [15]: 0.819
composite z-score [16]: 0.539
composite z-score [17]: -0.0571
composite z-score [18]: 1.04
composite z-score [19]: 1.97
composite z-score [20]: 2.65

Cc1cc(C)c(C(O)C2C=CC3C(=O)NC(=O)C3N2Nc2ccc(Cl)cc2Cl)c(C)c1 (stereo not given)
composite z-score [1]: 0.651
composite z-score [2]: 0.639
composite z-score [3]: 1.2
z-score [4]: 0.465 (inactive)
composite z-score [5]: 0.871
composite z-score [6]: 0.753
composite z-score [7]: 0.253
composite z-score [8]: 0.95
composite z-score [9]: -0.0057
composite z-score [10]: 1.31
composite z-score [11]: 1.4
z-score [12]: -0.293
composite z-score [13]: 0.105
composite z-score [14]: 2.18
composite z-score [15]: 0.954
composite z-score [16]: 0.0489
composite z-score [17]: 0.171
composite z-score [18]: 1.92
composite z-score [19]: 1.78
composite z-score [20]: 1

Cc1ccc(S[C@]2(C(=O)O)CC(=O)N(C3Cc4ccccc4C3)[C@@H]2c2ccc(CO)cc2)cc1
composite z-score [1]: 1.02
composite z-score [2]: 0.526
composite z-score [3]: 1.08
z-score [4]: 0.2 (inactive)
composite z-score [5]: 0.0926
composite z-score [6]: -0.775
composite z-score [7]: -0.846
composite z-score [8]: -0.946
composite z-score [9]: -1.69
composite z-score [10]: 1.19
composite z-score [11]: 0.0922
z-score [12]: -0.0907
composite z-score [13]: -1.07
composite z-score [14]: 0.967
composite z-score [15]: 1.1
composite z-score [16]: 0.0077
composite z-score [17]: -0.0322
composite z-score [18]: 0.649
composite z-score [19]: 0.0148
composite z-score [20]: 0.0125

COC(=O)[C@@]1(Cc2ccc(F)cc2)[C@H]2c3cc(C(=O)N4CCCC4)n(CCc4ccc(O)c(O)c4)c3C[C@H]2CN1C(=O)c1ccccc1
composite z-score [1]: 0.391
composite z-score [2]: 1.8
composite z-score [3]: 1.04
z-score [4]: -2.62 (inactive)
composite z-score [5]: -0.206
composite z-score [6]: -1.73
composite z-score [7]: -0.0942
composite z-score [8]: -0.457
composite z-score [9]: -0.359
composite z-score [10]: 1.1
composite z-score [11]: -0.369
z-score [12]: -1.79
composite z-score [13]: -0.772
composite z-score [14]: 0.765
composite z-score [15]: 0.694
composite z-score [16]: 0.752
composite z-score [17]: 2.04
composite z-score [18]: 2.27
composite z-score [19]: 0.661
composite z-score [20]: -0.125

COc1ccc([Si](C)(C)[C@@H]2[C@@H](CC(=O)N(CCO)Cc3ccccc3)O[C@]3(C(=O)N(Cc4cccc(N5CCOC5=O)c4)c4ccccc43)[C@H]2C)cc1
composite z-score [1]: 1.07
composite z-score [2]: -0.178
composite z-score [3]: -0.29
z-score [4]: -0.244 (inactive)
composite z-score [5]: 0.386
composite z-score [6]: 0.688
composite z-score [7]: 0.41
composite z-score [8]: 0.468
composite z-score [9]: 0.291
composite z-score [10]: 0.523
composite z-score [11]: -0.139
z-score [12]: -3.7
composite z-score [13]: 0.538
composite z-score [14]: -0.561
composite z-score [15]: -0.44
composite z-score [16]: -0.173
composite z-score [17]: -0.0011
composite z-score [18]: -0.237
composite z-score [19]: 0.861
composite z-score [20]: 1.2

COC(=O)[C@@]1(Cc2ccc(F)cc2)[C@H]2c3cc(C(=O)N(C)C)n(Cc4cc(F)cc5c4OCOC5)c3C[C@H]2CN1C(=O)c1ccccc1
composite z-score [1]: 0.743
composite z-score [2]: 1.25
composite z-score [3]: 1.25
z-score [4]: -1.26 (inactive)
composite z-score [5]: 0.87
composite z-score [6]: 0.427
composite z-score [7]: 0.105
composite z-score [8]: 0.913
composite z-score [9]: -0.171
composite z-score [10]: 0.677
composite z-score [11]: 1.41
z-score [12]: -1.81
composite z-score [13]: 0.011
composite z-score [14]: 1.68
composite z-score [15]: 0.0074
composite z-score [16]: -0.001
composite z-score [17]: 0.0856
composite z-score [18]: 0.468
composite z-score [19]: 0.822
composite z-score [20]: 1.04

CN(C)CCCNC(=O)[C@@H]1c2ccccc2C(=O)N(Cc2ccccc2Cl)[C@H]1c1ccc(CO)cc1
composite z-score [1]: -0.405
composite z-score [2]: 0.0414
composite z-score [3]: 0.366
z-score [4]: -0.738 (inactive)
composite z-score [5]: -0.497
composite z-score [6]: 0.333
composite z-score [7]: -0.493
composite z-score [8]: -0.89
composite z-score [9]: 0.0146
composite z-score [10]: 0.828
composite z-score [11]: 0.0979
z-score [12]: -1.7
composite z-score [13]: -0.505
composite z-score [14]: -0.139
composite z-score [15]: -0.464
composite z-score [16]: -0.124
composite z-score [17]: -0.114
composite z-score [18]: 0.213
composite z-score [19]: 0.779
composite z-score [20]: 1.74

COC(=O)[C@@]1(Cc2ccc(OC)cc2)[C@H]2c3cc(C(=O)N4CCCC4)n(Cc4cccc5ccccc45)c3C[C@H]2CN1C(=O)c1ccccc1
composite z-score [1]: 0.654
composite z-score [2]: 0.741
composite z-score [3]: 1.08
z-score [4]: -0.261 (inactive)
composite z-score [5]: 0.821
composite z-score [6]: 0.407
composite z-score [7]: -0.282
composite z-score [8]: 0.293
composite z-score [9]: -0.724
composite z-score [10]: 0.849
composite z-score [11]: 0.764
z-score [12]: -0.356
composite z-score [13]: -0.58
composite z-score [14]: 1.38
composite z-score [15]: 0.498
composite z-score [16]: 0.0913
composite z-score [17]: 0.521
composite z-score [18]: 1.95
composite z-score [19]: 1.3
composite z-score [20]: 0.716

COC(=O)[C@@]1(Cc2ccccc2N=[N+]=[N-])N=C(c2ccc(OCCCO)cc2)O[C@H]1c1ccccc1N=[N+]=[N-]
composite z-score [1]: 1.52
composite z-score [2]: 0.793
composite z-score [3]: 1
z-score [4]: 7.07 (inactive)
composite z-score [5]: 0.386
composite z-score [6]: 0.65
composite z-score [7]: -0.098
composite z-score [8]: 0.419
composite z-score [9]: 0.0345
composite z-score [10]: 1.31
composite z-score [11]: 0.193
z-score [12]: -3.4
composite z-score [13]: -0.182
composite z-score [14]: 0.178
composite z-score [15]: -0.62
composite z-score [16]: 0.027
composite z-score [17]: -0.064
composite z-score [18]: 1.05
composite z-score [19]: 0.435
composite z-score [20]: 0.726
